Results as given in PubChem BioAssay AID588651 (The Scripps Research Institute Molecular Screening Center, 2011).
Active and inactive are the calls of the source. Rule as the data show it: active = inhibition above about 65%; inactive = the rest.

The molecules below were run on Fam108b (assay: Fam108b inhibitors and proteome off-target selectivity – biochemical, gel-based ABPP, recombinant soluble Fam108b, HTS hits, complex proteome, late-stage follow-up (AID 588651;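 also: Fam108b spiked into mouse brain membrane proteome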)). Details: FP-rhodamine labeling in proteome, at 20 µM, hits give high values.

Row | Compound | inhibition
1 | NC(Cc1cc(O)c(O)cc1O)C(=O)O (stereo not drawn) | 0% (inactive)
2 | Cc1ccccc1N1C(=O)/C(=C/c2ccco2)C(=O)NC1=S | 0% (inactive)
3 | C[n+]1c(-c2ccccc2)c2cc(N)ccc2c2ccc(N)cc21 | 0% (inactive)
